The values that follow come from PubChem BioAssay AID1458 (National Center for Advancing Translational Sciences (NCATS), 2008).

Structures are written as SMILES. Screen size: about 210,000 compounds; about 5,900 (2.8%) were called active. Entries that show only a call come without a potency. About 5% were inconclusive and are not listed. Calls come from the whole dose curve; as a rule, active = well fitted activation curve with a large enough effect; inconclusive = small, poorly fitted or top-dose-only effect; inactive = no such curve, though single readings can be large or run the other way. This excerpt belongs to a sample that is enriched for actives.
Potency is the fitted concentration of half-maximal effect.

The test is described as follows: qHTS Assay for Enhancers of SMN2 Splice Variant Expression. Note: nearly all actives have a fitted effect of over 55% in size. The settings on record: HEK293 SMN2-luciferase splicing reporter, luminescence, 30-36 h; series mostly up to 46.1 µM. An outline of the steps: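 qHTS luciferase splicing reporter: luminescence rises when SMN2 exon 7 is included in transfected HEK293 cells. Compound exposure lasted 30-36 h at 37C, with 4.5 mM final sodium butyrate as control, followed by a ONE-Glo read.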
In general terms: In qHTS, concentration-response curves come from the screen itself.
With `COc1ccc(-c2noc(CCC(=O)N(C)c3ccccc3C)n2)cc1`, the Potency result was “inactive”. For `CCc1c(C)sc(NC(=O)/C=C/c2ccc3c(c2)OCO3)c1C(=O)OC` the value was “inactive”. On to `Cc1ccc(NC(=O)Nc2sc3nc4n(c(=O)c3c2C)CCC(C)CC4)c(Cl)c1` (stereo unspecified), for which the Potency result is “inactive”. With `COc1ccc2c(c1)Cc1sc(NC(=O)c3ccccc3Br)nc1-2`, the Potency result was “inactive”. For `Cc1c(NC(=O)Nc2ccccc2)cccc1[N+](=O)[O-]` the value was “inactive”; for `COc1ccc(-c2cn3ccsc3n2)cc1`, 15.8 µM (active); for `O=C(CSc1nnc(-c2ccncc2)o1)NCc1ccc(Cl)cc1`, “inactive”. With `O=P(O)(O)C(O)c1ccc2ccccc2c1` (stereo unspecified), the Potency entry was “inactive”. As for `CCOc1ccc2nc(SC(CC)C(=O)Nc3cc(C)on3)sc2c1` (stereo unspecified), the Potency entry was “inactive”. For `O=[N+]([O-])c1ccccc1N/N=C1\CCc2ccccc21` the value was 11.2 µM (active); for `Cc1ccc(NC(=O)NC(C)c2c(-n3cccc3)sc(C)c2C)c(C)c1` (stereo unspecified), “inactive”; for `COc1ccccc1Nc1c2c(nc3ccc(NC(=O)/C=C/c4cc(OC)c(OC)c(OC)c4)cc13)CCCC2`, “inactive”. Then `O=C(NCCc1ccccc1)c1ccc(NC2=NC3CS(=O)(=O)CC3S2)cc1` (stereo unspecified), with “inactive”; and `Cc1c(C=O)n(C)n(-c2ccccc2)c1=O`, with “inactive”. For `Cc1ccccc1Nc1nc(N)nc(CN2CCN(c3ccccn3)CC2)n1` the value was “inactive”.

Turning to `COc1cc(C(=O)N2CCN(C(=O)COc3cccc(C)c3)CC2)cc(OC)c1OC`, the Potency entry was “inactive”. For `COC(=O)c1cc(NC(=O)c2sc3ccccc3c2Cl)cc(C(=O)OC)c1` the value was “inactive”; for `COc1ccc(-c2csc(Cc3nc(O)cs3)n2)cc1`, 11.2 µM (active).

As to `CCc1ccc(-c2nnn(Cc3nc4ccccc4s3)n2)cc1`, the Potency result is “inactive”.

With `CCN(CC)S(=O)(=O)c1ccc2c(c1)c(=O)c(C(=O)N1CCN(c3cccc(Cl)c3)CC1)cn2C`, the Potency entry is “inactive”.

For `CCOC(=O)c1cccc(NC(=O)C(Cc2ccccc2)NS(=O)(=O)c2cccc3nsnc23)c1` (stereo unspecified), the Potency entry was “inactive”.

Regarding `c1ccc(CSc2nnc(-c3ccco3)n2Cc2ccccc2)cc1`, the Potency was 22.4 µM (active). As to `COc1ccccc1NC(=O)c1sc2nc(C)c(C(=O)Nc3ccc(Cl)cc3)c(-c3ccc(Br)cc3)c2c1N`, the Potency entry is “inactive”. As to `COCC(=O)N1CCC2(CCCN(c3ccccc3)C2)CC1`, the Potency entry was “inactive”. For `COc1ccccc1-c1ccnc2[nH]n(-c3ccccc3)c(=O)c12` the value was “inactive”; for `CCOc1ccccc1NC(=O)CSc1ncc(S(=O)(=O)c2ccc(C(C)(C)C)cc2)c(=O)[nH]1`, “inactive”; for `COc1cccc(CNC(=O)Cn2ncn3c(cc4ccccc43)c2=O)c1`, “inactive”.

Consider `Cc1cccc(-n2c(C)cc(/C=N\NC(=O)c3cccs3)c2C)c1`, for which the Potency is 2 µM (active).

With `COc1ccc(-c2nc3c(c(SCC(=O)Nc4ccc(C(=O)O)cc4)n2)Cc2ccccc2O3)cc1`, the Potency result was “inactive”. As for `O=C(CSc1oc(-c2ccco2)nc1S(=O)(=O)c1ccccc1)c1ccc(Cl)cc1`, the Potency entry is “inactive”. Consider `Oc1ccccc1N1CCN(C(=S)NCc2ccccc2)CC1`, for which the Potency result was “inactive”. For `O=C(CCOc1ccccc1)NCc1ccccc1` the value was “inactive”; for `Cc1cccc(NC(=O)c2cc(N3C(=O)CCC3=O)ccc2Cl)n1`, “inactive”. Regarding `Cc1ccc(S(=O)(=O)Nc2ccccc2CNc2c(C)n(C)n(-c3ccccc3)c2=O)cc1`, the Potency entry was “inactive”.

In the case of `Cn1c(=O)c2c(nc(SCC(=O)Nc3ccc(F)cc3)n2Cc2ccc(Cl)cc2)n(C)c1=O`, the Potency entry is “inactive”. Then `COc1cccc(CNC(=O)c2cc(=O)[nH]c3ccc(S(=O)(=O)N4CCCCC4)cc23)c1`, with “inactive”. `Cc1ccc(NN=C2C(=O)OC(C)(C)OC2=O)c(C)c1`: the Potency result is “inactive”. For `Brc1ccc(C2CC(c3ccccc3)=Nc3ccccc3N2)cc1` (stereo unspecified), the Potency is 11.2 µM (active). Consider `Cc1nnc(NCc2ccccc2)c2c1nnn2Cc1ccc(F)cc1`, for which the Potency entry is “inactive”. Consider `Nc1ncc(-c2cc3ccccc3oc2=O)s1`, for which the Potency is 15.8 µM (active). Take `CCOc1ccc(Nc2c(S(=O)(=O)c3ccccc3)cnc3ccccc23)cc1`: the Potency entry was “inactive”. For `CCc1nc2c(cnn2-c2ccc(C)cc2)c(=O)n1-c1ccc(C)cc1` the value was “inactive”; for `Cc1ccccc1C(=O)Nc1ccc(N2CCCCCC2)cc1`, 12.6 µM (active); for `Cc1nnc(C)n1/N=C/c1ccc(C(C)C)cc1`, “inactive”.

`O=C1NC(Nc2nc3ccccc3s2)(C(F)(F)F)C(=O)N1C1CCCCC1` (stereo unspecified): the Potency result is “inactive”. For `NNC(=O)c1ccc(Cl)cc1Cl` the value was “inactive”; for `Cc1ccc2nc(COc3ccc(N(C)S(=O)(=O)c4ccccc4)cc3)cc(=O)n2c1`, “inactive”.

For `N#CC(=C1SC=CS1)c1nc(-c2ccccc2)cs1`, the Potency was 11.2 µM (active). For the compound `Cc1cccc(Cn2c(SCc3ccc(C(=O)N4CCC(C)CC4)cc3)nc3ccncc32)c1`, the Potency result is “inactive”. Consider `COc1ccc(NC(=O)CCc2nnc3n(CC(C)C)c(=O)c4ccccc4n23)cc1OC`, for which the Potency entry was “inactive”. Then `CCc1ccc(CNC(=O)c2cc3cc4ccc(OC)cc4nc3o2)cc1`, with “inactive”. As for `N#C/C(=C\c1cccc(F)c1)c1nc(-c2cc3c(ccc4ccccc43)oc2=O)cs1`, the Potency result was “inactive”.

For `Cc1cc(NC(=O)Nc2ccccc2[N+](=O)[O-])no1`, the Potency entry is “inactive”. Then `NC1=NC(c2cc(F)cc(F)c2)n2c(nc3ccccc32)N1` (stereo unspecified), with “inactive”; and `CS(=O)(=O)c1sc2nc(-c3ccccc3)cc(-c3ccccc3)c2c1N`, with “inactive”. For `COc1ccc(NC(=O)NC(C)c2c(-n3cccc3)sc(C)c2C)cc1OC` (stereo unspecified) the value was “inactive”.
